PINK1 expr mod = PINK1 expression modulation; Potency, µM (doses to about 76.6 µM), inactives show at the top dose activation (PINK1 increase), usual class: activators; PINK1 immunofluorescence, high-content cytometry, 24 h; AID 624263; hit rate 0.2% among 410,000; active = well fitted activation curve with a large enough effect; inconclusive = small, poorly fitted or top-dose-only effect; cell line not stated here; also: % of control where 0% means no effect; nearly all actives have a fitted effect of over 65% in size
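Compound titrations (5 concentrations, 24 h) on a stable cell line; DMSO and CCCP controls. Endpoint: fixed-cell PINK1 immunofluorescence with mitochondrial, cell and nuclear markers, scanned by microplate cytometer.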
ALOX12 inh = inhibitors of human 12S-lipoxygenase ALOX12 | P18054 | purified 12hLO, xylenol orange hydroperoxide absorbance | Potency, µM (highest dose often 108 µM), for inactives: top-dose activity change, negative = inhibition, actives largely listed as inhibitors | hit rate 1.1% among 580,000 | AID 1671190; also: % is scaled to controls: 0 for no effect and ±100 for the full control effect
Target sequence (P18054 whole entry, looked up): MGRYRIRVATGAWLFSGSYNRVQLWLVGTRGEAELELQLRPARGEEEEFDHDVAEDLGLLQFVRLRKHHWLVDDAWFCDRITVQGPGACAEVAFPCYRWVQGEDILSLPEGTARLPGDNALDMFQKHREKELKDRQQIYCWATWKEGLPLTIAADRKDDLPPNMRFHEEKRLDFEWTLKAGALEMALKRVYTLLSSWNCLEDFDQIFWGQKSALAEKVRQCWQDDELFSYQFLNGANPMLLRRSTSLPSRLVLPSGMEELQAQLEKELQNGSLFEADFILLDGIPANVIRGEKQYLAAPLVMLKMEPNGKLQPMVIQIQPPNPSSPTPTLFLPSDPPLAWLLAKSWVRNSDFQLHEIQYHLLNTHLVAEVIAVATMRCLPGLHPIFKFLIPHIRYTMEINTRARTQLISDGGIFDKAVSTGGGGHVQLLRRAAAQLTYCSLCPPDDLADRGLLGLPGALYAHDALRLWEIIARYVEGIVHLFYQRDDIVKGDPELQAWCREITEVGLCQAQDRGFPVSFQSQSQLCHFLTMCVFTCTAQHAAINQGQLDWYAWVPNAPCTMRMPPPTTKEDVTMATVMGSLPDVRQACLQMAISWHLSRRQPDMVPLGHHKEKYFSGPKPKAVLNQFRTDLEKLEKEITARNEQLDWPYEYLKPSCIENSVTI
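Purified human 12hLO at 150 nM in 25 mM Hepes, 0.01% Triton X-100, pH 7.0, preincubated 15 min at room temperature with compound. Reaction started with 40 uM arachidonic acid, 30 min at room temperature. Hydroperoxide measured by Fe-xylenol orange, 573/405 nm absorbance ratio.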
KB-3-1 tox = KB-3-1 parental cell cytotoxicity; hit rate 1.4% among 400,000; KB-3-1 viability, CellTiter-Glo ATP luminescence, 72 h; AID 1347075; Potency, µM (titrated, usually from 46.1 µM), usual class: cytotoxic; also: % is scaled to controls: 0 for no effect and ±100 for the full control effect; nearly all actives have a fitted effect of over 60% in size
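Cytotoxicity measured as CellTiter-Glo luminescence after 72 h at 37 C. Compound titrations were pinned onto drug-naive KB-3-1 parental adenocarcinoma cells grown in DMEM with 10% FBS, and normalized data fitted to concentration-response curves.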
MCF10A rerep = induces DNA re-replication in MCF 10a normal breast cells | MCF 10A DNA re-replication, Hoechst nuclear intensity, 48 h | Potency, µM (highest dose often 46.1 µM), for the others: at the highest dose activity, positive = re-replication, hits mostly activators | hit rate 2.9% among 350,000; also: % of control where 0% means no effect; nearly all actives have a fitted effect of over 50% in size
SW480 rereplic = induces DNA re-replication in SW480 colon adenocarcinoma cells; SW480 DNA re-replication, Hoechst DNA content imaging, 48 h; Potency, µM (doses to about 46.1 µM), without a hit: at the highest dose re-replication activation, hits mostly activators; hit rate 1.8% among 340,000; also: % of control where 0% means no effect; nearly all actives have a fitted effect of over 55% in size
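DNA re-replication was detected as more nuclei of elevated Hoechst intensity after 48 hr exposure to compound (23 nL pinned per well of 250 cells).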
KB-V1 MDR tox = kills drug-selected multidrug resistant KB-V1 cells | Potency, µM (series often up to 46.1 µM), actives largely listed as cytotoxic | KB-V1 MDR cells viability, CellTiter-Glo, 72 h | AID 1347076 | hit rate 3.4% among 400,000; also: % is scaled to controls: 0 for no effect and ±100 for the full control effect; nearly all actives have a fitted effect of over 60% in size
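Compound-treated KB-V1 multidrug-resistant cells, 72 h, 37 degrees C; viability by CellTiter-Glo. Fitted qHTS curves give the values.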
The depositor's hits bear a star; i = inactive; u = inconclusive; x = not tested or not shown; [ ] = dose if it differs, or a comment. Compounds with a hit are over-represented: about 5.8% of the library has one in this group of screens. Unless noted, calls follow the shape of the dose curve; as a rule, active = well fitted curve in the direction sought with a large enough effect; inconclusive = small, poorly fitted or top-dose-only effect, or another doubt; inactive = no such curve, though single readings can be large; an effect the other way counts as inactive or inconclusive. Potency is read from the fitted curve at half-maximal effect.

SMILES | PINK1 expr mod | ALOX12 inh | KB-3-1 tox | MCF10A rerep | SW480 rereplic | KB-V1 MDR tox
Cc1ccc(-c2cc(C(=O)N/N=C/c3ccccc3O)n[nH]2)o1 | 13% | -20% | u | 18µM* | 3.3µM* | u
CCCCNC(=S)N(C)/N=C/c1ccc(OCC(=O)Nc2ccc(OC)cc2)c(OC)c1 | 0% | -7% | i | 25% | u | u
CN(C)c1ccc(S(=O)(=O)NCC(=O)NCCOc2ccccc2F)cc1[N+](=O)[O-] | 3% | 6% | i | -2% | u | i
Cc1cc([N+](=O)[O-])ccc1NC(=O)C(C)N1CCN(c2ccccn2)CC1 (stereo unspecified) | -2% | -15% | i | 0% | -1% | 21µM*
CN1CCN(CCCNC(=O)c2ccc(/C=C3\Oc4ccccc4N(Cc4ccccc4F)C3=O)cc2)CC1 | -1% | -22% | i | 9.2µM* | 6.5µM* | i
N#Cc1ccc(NC(=O)COC(=O)c2ccccc2Oc2ccccc2)cc1 | x | -29% | x | x | x | x
Cc1cccc(Nc2nc(C)c(C(=O)Nc3ccccc3)s2)c1 | x | 13µM* | x | x | x | x
CC(=O)Oc1ccc(C)cc1 | x | 11%[176 µM] | x | 2% | 1% | x
Cc1ccc(-c2nc(N)nc(N)n2)c(C)c1 | 2% | 16% | i | -4% | 6% | i
CCCn1nc(C(=O)Nc2cc(C)ccc2OC)c2ccccc2c1=O | x | 1% | x | x | x | x
Fc1ccc(CN2CCN(C(=S)NCCc3ccccc3)CC2)c(Cl)c1 | -1% | -1% | u | 23% | 2% | 21µM*
CC(NCC(=O)NC1CCCCC1)c1cccc(C(F)(F)F)c1 (stereo unspecified) | x | 41% | x | x | x | x
CN1CCN(c2oc(-c3cccs3)nc2C#N)CC1 | x | -15% | x | x | x | x
O=C(Nc1ccc(S(=O)(=O)N2CCOCC2)cc1)c1ccc([N+](=O)[O-])s1 | -1% | u | 5.2µM* | 13µM* | i | u
Clc1ccccc1-c1nccc(NCCN2CCOCC2)n1 | -1% | 45µM* | x | x | x | x
CN(CC(=O)NC(N)=O)Cc1ccc(F)c(F)c1 | x | 32% | x | x | x | x
CCn1c(SCc2nc3ccccc3[nH]2)nnc1-c1ccc(OC)cc1 | 3%[38.3 µM] | 28% | i | 3% | -16% | 10µM*
Cc1oc(-c2cc(Cl)cc(Cl)c2)cc1C(=O)NCCc1ccccc1 | 7% | -35% | i | 15µM* | -3% | u
CC(=O)NC12CC3CC4C5CC(CC41)CC2C5C3 | x | 29% | x | x | x | x
O=C(Nc1ccccc1N1CCOCC1)c1ccccc1[N+](=O)[O-] | -3% | -24% | i | 197%[0.0737 µM] | -1% | i
CC(C)C(=O)Nc1ccc(NC(=O)Nc2cccc(Cl)c2)cc1 | x | -4% | x | x | x | x
COc1ccc(NC(=O)CS(=O)CC(=O)Nc2cc(Cl)ccc2OC)cc1 (stereo unspecified) | u | -1% | i | 11% | 1% | 21µM*
CC(=O)Nc1ccc(S(=O)(=O)NCCSCc2ccc(Cl)cc2Cl)cc1 | 0% | 0% | u | 13µM* | -2% | u
CC1CC(C)CN(C(C)C(=O)Nc2cc(S(=O)(=O)N3CCCCC3)ccc2Cl)C1 (stereo unspecified) | 4% | 15% | i | -15% | -5% | i
CSc1ccc(NC(=O)N2CC=C(n3c(=O)[nH]c4ccccc43)CC2)cc1 | u | -9% | 16µM* | u | u | 16µM*
SMILES | PINK1 expr mod | ALOX12 inh | KB-3-1 tox | MCF10A rerep | SW480 rereplic | KB-V1 MDR tox
Cc1ccc(OCCCc2c(C)n[nH]c2C)cc1 | 4% | 6.3µM* | u | 0% | -3% | i
CCOC(=O)c1cc(C)sc1NC(=O)CSC1=NCCS1 | 1% | 1% | i | 21µM* | u | i
NNC(=O)c1oc2nc(-c3ccccc3)cc(-c3ccccc3)c2c1N | 1% | 9% | i | 18µM* | u | i
Cc1cccc(NC(=S)N(Cc2ccc(Cl)cc2)Cc2ccc(C(=O)O)cc2)c1 | 2% | 0% | i | -1% | -2% | i
O=C(NCCN1CCN(c2cccc(Cl)c2)CC1)c1ccc(CSc2nc3ccncc3[nH]2)cc1 | -1% | 8% | u | 18µM* | 16% | i
O=C(COC(=O)c1cc(S(=O)(=O)N2CCCCC2)ccc1N1CCOCC1)c1ccccc1 | 0% | -16% | i | 0% | 5% | 21µM*
CCN(CC)S(=O)(=O)c1cccc(C(=O)Nc2ccc(S(=O)(=O)NC3=NCCCCC3)cc2)c1 | 0% | 50µM* | i | 15% | -4% | i
CCOc1cc(S(=O)(=O)N2CCN(CCO)CC2)ccc1Br | x | -47% | x | x | x | x
Cc1cccc(NC(=S)N(CCN(C)C)Cc2cc3cc(C)ccc3[nH]c2=O)c1 | 3% | u | i | u | 0% | u
Cn1cc(CCNC(=O)CC2C(=O)NCCN2Cc2cccc(Oc3ccccc3)c2)cn1 (stereo unspecified) | 4% | -2% | u | u | 26µM* | i
Cc1cccc(NC(=S)NCc2ccc(F)cc2)c1 | -1% | -27% | i | -1% | u | i
C/C=C\C=C/C(=O)Nc1cccc(C2=NOC3(C2)C[C@H](C(N)=O)N(C(=O)CC)C3)c1 (stereo partly specified) | u | -8% | i | -1% | -1% | u
CCCc1nc2c(=O)n(C)c(=O)nc-2n(C)n1 | -1% | -28% | 4.6µM* | 10µM* | 0.65µM* | 7.3µM*
COC(=O)c1sccc1NC(=O)Nc1cccc([N+](=O)[O-])c1 | 0% | 11% | i | 4% | 1% | i
Cc1ccc2nc(C)c(C(=O)NN=C3CCN(C)CC3)n2c1 | 6% | 12% | i | u | 21µM* | i
COc1ccc(N2C(=O)C(C)(C)C2c2c(O)ccc3ccccc23)cc1 (stereo unspecified) | u | u | i | u | u | i
CCOc1ccc(NC(=O)CSc2nccc(-c3ccc(Br)cc3)n2)cc1 | x | 18% | x | x | x | x
COc1ccc(CNCCc2ccc([N+](=O)[O-])cc2)c(OC)c1OC | 1% | 7.9µM* | i | 0% | -2% | i
COc1cc(C(=O)OCc2ccc(C)cc2)cc(NC(=O)c2cccs2)c1OC | 10% | -12% | i | 23µM* | u | u
Oc1[nH]c2ccc(Br)cc2c1N=NC(=S)N1CCOCC1 | 0% | 40µM* | i | 29% | u | i
O=C(NCCC1=CCCCC1)c1c(O)nc2sccn2c1=O | 7% | x | u | 18% | 0% | 5.2µM*
Cc1cc(C)c(N=Cc2c(O)n(-c3nccs3)c(=O)c3ccccc23)c(C)c1 | 0% | 3% | i | 8% | 16% | i
O=C(CCCO)NNc1c2ccccc2nc2ccccc12 | 0% | u | i | -5% | u | i
O=C(NC(=S)Nc1ccc(CN2CCOCC2)cc1)c1ccc2c(c1)OCCO2 | 5% | 0% | 18µM* | u | u | 21µM*

Screening data from PubChem BioAssay.
